This is an account of results in PubChem BioAssay (EPA / NIEHS).

Active and inactive are the calls of the source. How the source made its calls: active means hit-call score of the fitted dose curve at least 0.9, where 1 is the maximum; inactive means score below 0.9.

In test [1] the target is Transcription factor E2F1 (Homo sapiens) (UniProt Q01094). Kind of test: ATG_E2F_CIS: Attagene CIS-FACTORIAL HepG2 Assay for human E2F Transcription Factor 1 (AID 2282935). Conditions: HepG2 Attagene cis-reporter, E2F reporter RNA transcripts; actives raise or lower the signal. An outline of the steps:
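Fluorescent RT-PCR products, digested with HpaI for 2 h at 37 C, are separated by capillary electrophoresis. Source RNA comes from transfected HepG2 cultures treated for 24 h.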

Test [2] can be described thus: ATG_E_Box_CIS: Attagene CIS-FACTORIAL HepG2 Assay for human Enhancer Box (E-box) (AID 2282936). Conditions: HepG2 E-box cis-reporter transcription, actives raise or lower the signal. An outline of the steps: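 Fluorescent reporter fragments separated by capillary electrophoresis gave the signal; mRNA came from HepG2 cells transfected with cis-element reporters and treated 24 h. Curves fitted bidirectionally relative to DMSO controls.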

A short description of test [3]: ATG_M_61_CIS: Attagene CIS-FACTORIAL HepG2 Assay for M61 Transcription Factor (Internal Marker) (AID 2282937). Conditions: HepG2 Attagene CIS-FACTORIAL M61 internal marker reporter; actives raise or lower the signal. An outline of the steps: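 Endogenous transcription factor activity in HepG2 is read through transiently transfected cis-element reporter units. After 24 h dosing, RNA undergoes reverse transcription, PCR and primer extension with 6-FAM before capillary electrophoresis; DMSO-referenced bidirectional fit.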

The nature of test [4]: ATG_EGR_CIS: Attagene CIS-FACTORIAL HepG2 Assay for human Early Growth Response 1 (EGR1) (AID 2282938). Conditions: HepG2 Attagene CIS-FACTORIAL EGR reporter mRNA; actives raise or lower the signal. The essentials: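 Activity is taken as induction or loss of reporter mRNA versus DMSO, fitted bidirectionally. Transcripts from cis-regulated reporter units in transiently transfected HepG2 were measured after 24 h by RT-PCR with capillary electrophoresis.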

Test [5] is described as follows: ATG_M_19_CIS: Attagene CIS-FACTORIAL HepG2 Assay for M19 Transcription Factor (Internal Marker) (AID 2282939). Conditions: HepG2 Attagene CIS-FACTORIAL M19 internal marker reporter; actives raise or lower the signal. The essentials: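 HepG2 cells transiently transfected with cis-regulated multiplexed reporter units, dosed 24 h. Reporter mRNA quantified by RT-PCR and capillary electrophoresis; internal background marker fitted bidirectionally versus DMSO.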

Test [6] can be described thus: ATG_ERE_CIS: Attagene CIS-FACTORIAL HepG2 Assay for Estrogen Response Element (ERE) (AID 2282940). Conditions: HepG2 ERE cis-reporter, Attagene RNA transcript; actives raise or lower the signal. The essentials: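 HepG2 cells transiently transfected with multiplexed cis-element reporter units, measuring endogenous transcription factor activity; ERE reporter mRNA quantified after 24 h exposure by RT-PCR, fluorescent labelling, HpaI digestion and capillary electrophoresis. Bidirectional change versus DMSO.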

For test [7], the target named is Hepatocyte nuclear factor 3-beta (Homo sapiens) (UniProt Q9Y261). The test can be described thus: ATG_FoxA2_CIS: Attagene CIS-FACTORIAL HepG2 Assay for human Forkhead box A2 (FOXA2) (AID 2282942). Conditions: HepG2 cis-reporter transcription factor activity, 24 h; actives raise or lower the signal. The essentials: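 Reporter transcript induction is measured by fluorescence after capillary electrophoresis of RT-PCR products from HepG2 cells exposed 24 h. Cis-regulated reporter units report endogenous factor activity; curves fitted both directions against DMSO.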

Test [8] can be described thus: ATG_FoxO_CIS: Attagene CIS-FACTORIAL HepG2 Assay for human Forkhead box O (FoxO) (AID 2282943). Conditions: HepG2 Attagene cis-reporter, FoxO element, mRNA; actives raise or lower the signal. The essentials:
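Human hepatoma HepG2 cells carry transiently introduced reporter transcription units controlled by cis promoter elements. Chemical treatment lasted 24 h, and mRNA signal was compared with DMSO.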

Test [9] can be described thus: ATG_GATA_CIS: Attagene CIS-FACTORIAL HepG2 Assay for human GATA Binding Protein (AID 2282944). Conditions: HepG2 GATA cis-element reporter, Attagene multiplex mRNA; actives raise or lower the signal. An outline of the steps: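 HepG2 cells transiently transfected with multiplexed cis-element reporter units measure endogenous GATA activity; after 24 h compound exposure, reporter mRNA quantified by RT-PCR and capillary electrophoresis. Changes fitted in both directions vs DMSO.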

Test [10] in a line: ATG_GLI_CIS: Attagene CIS-FACTORIAL HepG2 Assay for human Zinc Finger Protein GLI1 (AID 2282945). Conditions: HepG2, Attagene cis-factorial reporter mRNA, GLI element; actives raise or lower the signal. An outline of the steps: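 Bidirectional curve fits relative to DMSO, using reporter mRNA levels from RT-PCR plus capillary electrophoresis. Cells were HepG2 transiently carrying cis-regulated reporter constructs, harvested 24 h after dosing.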

The nature of test [11]: ATG_GRE_CIS: Attagene CIS-FACTORIAL HepG2 Assay for human Glucocorticoid Response Elements (GRE) (AID 2282947). Conditions: HepG2 GRE cis-reporter, Attagene multiplex mRNA; actives raise or lower the signal. An outline of the steps: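 Multiplexed cis-reporter mRNA induction, HepG2, 24 h post-dose. RT-PCR, FAM-labelled, HpaI-digested amplicons by CE. Bidirectional fit vs DMSO.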

The nature of test [12]: ATG_ISRE_CIS: Attagene CIS-FACTORIAL HepG2 Assay for human Interferon Regulatory Factor 1 (IRF1) binding to an Interferon-Stimulated Response Element (ISRE) (AID 2282948). Conditions: HepG2 ISRE cis-reporter (Attagene), mRNA transcription readout; actives raise or lower the signal. An outline of the steps: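 Signal reflects induction or loss of ISRE-linked reporter mRNA in transiently transfected HepG2 cells after a 24 h treatment, detected by fluorescent RT-PCR fragments on capillary electrophoresis and normalised to DMSO.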

A short description of test [13]: ATG_M_32_CIS: Attagene CIS-FACTORIAL HepG2 Assay for M32 Transcription Factor (Internal Marker) (AID 2282949).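 Further: background control marker of the multiplexed CIS panel rather than a real target.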 Conditions: HepG2 Attagene cis-factorial M32 reporter, mRNA; actives raise or lower the signal. An outline of the steps: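 Transient MRTU transfection of HepG2; 24 h compound treatment; TriZol RNA, oligo(dT) RT, reporter PCR, 6-FAM primer extension, HpaI cut, CE. Gain/loss of signal vs DMSO.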

Test [14] in a line: ATG_M_06_CIS: Attagene CIS-FACTORIAL HepG2 Assay for M06 Transcription Factor (Internal Marker) (AID 2282950). Conditions: HepG2 Attagene CIS-FACTORIAL M06 internal marker reporter; actives raise or lower the signal. An outline of the steps: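 Internal background marker within multiplexed cis-reporter HepG2 system. Cells transiently transfected, dosed 24 h; reporter mRNA measured by RT-PCR, HpaI digestion and capillary electrophoresis. Bidirectional fit relative to DMSO.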

In test [15] the target is Heat shock factor protein 1 (Homo sapiens) (UniProt Q00613). The test can be described thus: ATG_HSE_CIS: Attagene CIS-FACTORIAL HepG2 Assay for human Heat Shock Transcription Factor 1 (HSE) (AID 2282953). Conditions: HepG2 HSE cis-reporter, Attagene RNA transcription; actives raise or lower the signal. An outline of the steps:
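HepG2 cells transfected with cis-promoter reporter units sensing endogenous transcription factor activity; reporter mRNA quantified 24 h post-dose by RT-PCR and capillary electrophoresis of 6-FAM-labelled products. Bidirectional fitting against DMSO.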

A short description of test [16]: ATG_PBREM_CIS: Attagene CIS-FACTORIAL HepG2 Assay for human Phenobarbital-responsive Enhancer Module (PBREM) (AID 2282955). Conditions: HepG2 PBREM cis-reporter, Attagene multiplexed transcription; actives raise or lower the signal. The essentials:
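Cells were transfected with cis-element reporter units and treated for 24 h, after which RNA was extracted and reporter transcripts measured by RT-PCR and capillary electrophoresis.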

The target in test [17] is Hypoxia-inducible factor 1-alpha (Homo sapiens) (UniProt Q16665). Kind of test: ATG_HIF1a_CIS: Attagene CIS-FACTORIAL HepG2 Assay for human Hypoxia Inducible Factor 1 (HIF1A) (AID 2282951). Conditions: HepG2 Attagene cis-factorial HIF1a reporter transcription; actives raise or lower the signal. An outline of the steps: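 Fluorescence intensity of capillary-separated, 6-FAM-labelled reporter amplicons gives mRNA induction in HepG2 cells carrying transfected cis-promoter reporter units; cells exposed 24 h, responses fitted up or down from DMSO.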

The target in test [18] is Hepatocyte nuclear factor 6 (Homo sapiens) (UniProt Q9UBC0). The test can be described thus: ATG_HNF6_CIS: Attagene CIS-FACTORIAL HepG2 Assay for human Hepatocyte Nuclear Factor 6 (HNF6) (AID 2282952). Conditions: HepG2 Attagene cis-factorial HNF6 reporter transcription; actives raise or lower the signal. The essentials: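 Endogenous factor activity read in transiently transfected HepG2 via promoter-regulated reporter transcripts. RNA harvested 24 h post-dosing, reverse-transcribed, PCR-amplified, FAM-labelled, HpaI-digested and resolved by capillary electrophoresis; fitted in both directions against DMSO.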

The nature of test [19]: ATG_MRE_CIS: Attagene CIS-FACTORIAL HepG2 Assay for human Metal Responsive Element (MRE) (AID 2282954). Conditions: HepG2 MRE cis-reporter transcription, Attagene multiplex; actives raise or lower the signal. The essentials: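 Multiplexed cis-reporter assay in human HepG2 liver cells, 24 h incubation with test chemical. Reporter transcripts measured by RT-PCR and capillary electrophoresis; values from bidirectional curve fitting versus DMSO.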

Sequence of Hepatocyte nuclear factor 3-beta (Homo sapiens) (Q9Y261 whole entry, looked up): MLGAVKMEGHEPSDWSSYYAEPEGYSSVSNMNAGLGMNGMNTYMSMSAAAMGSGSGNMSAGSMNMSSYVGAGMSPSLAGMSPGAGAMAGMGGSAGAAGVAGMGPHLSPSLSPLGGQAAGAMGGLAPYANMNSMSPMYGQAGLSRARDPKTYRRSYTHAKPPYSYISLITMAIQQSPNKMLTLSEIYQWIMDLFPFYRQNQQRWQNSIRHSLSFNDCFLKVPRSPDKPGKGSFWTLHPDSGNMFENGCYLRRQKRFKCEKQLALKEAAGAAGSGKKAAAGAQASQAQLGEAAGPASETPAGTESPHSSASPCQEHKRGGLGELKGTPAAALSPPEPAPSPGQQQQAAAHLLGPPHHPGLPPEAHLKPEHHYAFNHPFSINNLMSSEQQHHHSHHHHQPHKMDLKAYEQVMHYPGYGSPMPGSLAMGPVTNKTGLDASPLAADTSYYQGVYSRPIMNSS
Sequence of Heat shock factor protein 1 (Homo sapiens) (Q00613 whole entry, looked up): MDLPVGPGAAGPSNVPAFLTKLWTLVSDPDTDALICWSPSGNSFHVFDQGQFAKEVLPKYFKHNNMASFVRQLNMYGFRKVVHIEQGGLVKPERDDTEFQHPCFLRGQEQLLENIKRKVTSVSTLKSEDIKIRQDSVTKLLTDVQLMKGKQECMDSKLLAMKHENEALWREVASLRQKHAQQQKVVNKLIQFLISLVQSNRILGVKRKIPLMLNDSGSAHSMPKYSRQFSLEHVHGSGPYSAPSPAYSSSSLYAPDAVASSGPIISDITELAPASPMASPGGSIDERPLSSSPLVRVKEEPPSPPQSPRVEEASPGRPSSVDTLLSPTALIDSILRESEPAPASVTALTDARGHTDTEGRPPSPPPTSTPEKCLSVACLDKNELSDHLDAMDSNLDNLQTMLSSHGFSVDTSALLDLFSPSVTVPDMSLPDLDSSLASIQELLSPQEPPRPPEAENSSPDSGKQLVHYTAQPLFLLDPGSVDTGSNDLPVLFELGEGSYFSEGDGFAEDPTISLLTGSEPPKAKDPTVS
Sequence of Hepatocyte nuclear factor 6 (Homo sapiens) (Q9UBC0 whole entry, looked up): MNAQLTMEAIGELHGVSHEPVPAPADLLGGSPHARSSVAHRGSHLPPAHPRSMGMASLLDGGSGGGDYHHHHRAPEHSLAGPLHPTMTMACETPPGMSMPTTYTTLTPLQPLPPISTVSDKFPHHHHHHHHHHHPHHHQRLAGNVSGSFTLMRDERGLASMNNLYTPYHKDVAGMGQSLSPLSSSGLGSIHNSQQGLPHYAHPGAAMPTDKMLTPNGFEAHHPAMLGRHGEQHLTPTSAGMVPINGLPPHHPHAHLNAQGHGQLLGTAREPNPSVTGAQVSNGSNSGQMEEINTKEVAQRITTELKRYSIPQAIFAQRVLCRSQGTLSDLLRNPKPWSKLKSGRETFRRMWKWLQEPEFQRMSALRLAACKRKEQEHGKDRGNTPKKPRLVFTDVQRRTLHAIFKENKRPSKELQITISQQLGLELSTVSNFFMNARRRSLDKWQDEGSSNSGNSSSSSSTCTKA
Sequence of Hypoxia-inducible factor 1-alpha (Homo sapiens) (Q16665 whole entry, looked up): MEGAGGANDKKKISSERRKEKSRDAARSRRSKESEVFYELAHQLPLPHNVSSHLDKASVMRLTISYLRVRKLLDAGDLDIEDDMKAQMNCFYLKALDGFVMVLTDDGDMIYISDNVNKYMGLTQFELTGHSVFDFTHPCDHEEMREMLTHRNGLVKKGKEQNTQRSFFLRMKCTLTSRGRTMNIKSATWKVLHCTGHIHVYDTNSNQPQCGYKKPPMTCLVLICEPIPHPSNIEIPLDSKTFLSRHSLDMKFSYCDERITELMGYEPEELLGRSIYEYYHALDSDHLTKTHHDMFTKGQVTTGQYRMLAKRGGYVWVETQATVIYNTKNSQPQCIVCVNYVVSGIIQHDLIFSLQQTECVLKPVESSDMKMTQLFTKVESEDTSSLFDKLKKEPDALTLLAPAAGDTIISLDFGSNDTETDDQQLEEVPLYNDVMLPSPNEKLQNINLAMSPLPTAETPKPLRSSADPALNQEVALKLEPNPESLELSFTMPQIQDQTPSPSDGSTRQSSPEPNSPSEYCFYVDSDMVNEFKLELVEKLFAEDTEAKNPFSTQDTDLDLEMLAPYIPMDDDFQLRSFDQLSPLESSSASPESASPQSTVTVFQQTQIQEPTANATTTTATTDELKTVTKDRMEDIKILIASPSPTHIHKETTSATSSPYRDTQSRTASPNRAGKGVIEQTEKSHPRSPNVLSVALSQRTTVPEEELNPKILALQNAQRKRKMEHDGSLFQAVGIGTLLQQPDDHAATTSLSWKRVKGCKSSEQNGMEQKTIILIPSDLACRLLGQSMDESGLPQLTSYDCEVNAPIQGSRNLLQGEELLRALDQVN
Sequence of Transcription factor E2F1 (Homo sapiens) (Q01094 whole entry, looked up): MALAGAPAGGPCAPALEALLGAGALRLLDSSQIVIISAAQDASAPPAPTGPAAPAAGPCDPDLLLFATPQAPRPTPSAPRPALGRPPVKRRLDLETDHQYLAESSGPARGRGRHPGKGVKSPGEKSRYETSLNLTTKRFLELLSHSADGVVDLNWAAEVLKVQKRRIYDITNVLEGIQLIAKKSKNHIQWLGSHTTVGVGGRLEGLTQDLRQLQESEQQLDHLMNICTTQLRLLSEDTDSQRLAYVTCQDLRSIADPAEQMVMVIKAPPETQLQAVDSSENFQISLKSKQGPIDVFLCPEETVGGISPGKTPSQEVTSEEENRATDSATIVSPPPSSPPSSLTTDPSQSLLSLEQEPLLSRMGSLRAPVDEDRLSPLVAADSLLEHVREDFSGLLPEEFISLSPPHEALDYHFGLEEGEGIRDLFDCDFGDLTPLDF

As a reminder, the AC50 is the concentration at which the activity in the assay is half-maximal. Turning to `NC(=O)NN=Cc1ccc([N+](=O)[O-])o1`, the call in test [1], in [3], in test [4], in test [5], in test [6] and in test [7] was inactive. The outcome in test [8], in [9], in [10], in test [11], in test [12] and in test [13] was inactive. For the same compound, the compound was called inactive in test [14], in test [15] and in test [16]. Moreover, the AC50 in test [2] is 113 µM (active).

Regarding `O=C(O)c1cccc(C[C@@H]2COc3ccc(OCc4nc5cc(F)ccc5s4)cc3[C@@H]2O)c1`, the outcome in test [1], in test [3], in test [4], in test [5], in test [6] and in test [7] was inactive. Further, the compound was classed as inactive in test [8], in test [9], in test [10], in test [11], in test [14] and in [17]. Also, the outcome in test [16] was inactive. The AC50 was 66.9 µM (active) in test [2], 163 µM (active) in test [12] and 168 µM (active) in test [15].

In the case of `Cn1cc[nH]c1=S`, the call in test [1], in [2], in [3], in test [4], in [5] and in test [6] was inactive. Further, the call in [8], in test [9], in test [10], in test [12], in test [14] and in [15] was inactive. The result in [16] was inactive.

Consider `FC(F)=C(F)C(F)(F)C(F)(F)C(F)(F)C(F)(F)C(F)(F)C(F)(F)F`, for which the outcome in test [1], in test [2], in [3], in [4], in test [5] and in test [6] was inactive. Moreover, the call in test [7], in [8], in test [9], in test [10], in test [11] and in [12] was inactive. The call in [14], in test [17], in [18], in [15] and in test [16] was inactive.

As to `NC(=O)N1c2ccccc2C=Cc2ccccc21`, the result in test [1], in [2], in test [3], in test [4], in test [5] and in test [7] was inactive. Also, the outcome in [8], in [9], in test [10], in test [12], in [14] and in test [17] was inactive. The call in test [15], in test [19] and in test [16] was inactive. In test [6], the AC50 was 49.9 µM (active).

On to `CCN(CC)C(=S)SSC(=S)N(CC)CC`, for which the compound was called inactive in [1], in [3], in test [5], in test [6], in test [11] and in test [14]. Further, the AC50 in [2] was 18.9 µM (active); in [4] it was 125 µM (active); in test [8], 152 µM (active); in test [9], 158 µM (active); in [10], 153 µM (active); in test [12], 81.3 µM (active). The AC50 in [15] was 111 µM (active); in [16] it was 166 µM (active).

For `OC[C@H]1O[C@@H]2O[C@H]3[C@H](O)[C@@H](O)[C@@H](O[C@H]4[C@H](O)[C@@H](O)[C@@H](O[C@H]5[C@H](O)[C@@H](O)[C@@H](O[C@H]6[C@H](O)[C@@H](O)[C@@H](O[C@H]7[C@H](O)[C@@H](O)[C@@H](O[C@H]1[C@H](O)[C@H]2O)O[C@@H]7CO)O[C@@H]6CO)O[C@@H]5CO)O[C@@H]4CO)O[C@@H]3CO`, the outcome in [1], in [2], in test [3], in test [4], in [5] and in test [6] was inactive. Further, the compound was called inactive in test [7], in test [8], in test [9], in [10], in [11] and in test [12]. Also, the outcome in test [14], in test [17], in test [18], in test [15], in test [19] and in test [16] was inactive.

Turning to `CCCCN1C(=O)[C@@H]([C@H](O)C2CCCCC2)NC(=O)C12CCN(Cc1ccc(Oc3ccc(C(=O)O)cc3)cc1)CC2`, the call in test [1], in test [2], in test [3], in test [4], in test [5] and in test [6] was inactive. Also, the compound was classed as inactive in test [7], in test [8], in test [9], in test [10], in test [14] and in [17]. Further, the call in [18], in test [15] and in test [16] was inactive. Further, the AC50 in [12] is 93.5 µM (active); in test [19], 75.8 µM (active).
